Assay results: the supplement of paper PMC7156485

Tests used:
Conditions in all cases: concentration: 10 µM; 24 h
[1] = tested on: HCC1569; assay: cell number relative to DMSO (% of DMSO); higher = more cells (less growth inhibition / toxicity)
In short: (§1)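 Using 384-well plates with 800 cells per well in RPMI plus 10% FBS, HCC1569 and TDF cells were exposed to compounds at 10 µM, in triplicate, for 24 h at 37 °C. Imaging of six fields per well at ×10 followed H1.0 and DAPI staining. The reported quantity, H1.0 nuclear intensity or cell number, is a median of replicates given as percent of the plate control, and HCC1569 values were smoothed for positional effects.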

[2] = tested on: TDF; assay: as above
In short: as §1

[3] = tested on: TDF; assay: H1.0 immunofluorescence intensity relative to DMSO (% of DMSO); higher = stronger H1.0 induction, active = 120 or more
In short: as §1

[4] = tested on: HCC1569; assay: H1.0 immunofluorescence intensity relative to DMSO (% of DMSO); higher = stronger H1.0 induction, active = 140 or more
In short: as §1
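Wherever H1.0 immunofluorescence intensity relative to DMSO is given: TDF is a line of transformed human dermal fibroblasts of mesenchymal origin.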
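Wherever cell number relative to DMSO is given: TDF denotes transformed human dermal fibroblasts of mesenchymal origin.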

In the case of `CCC(C)(C)c1ccc(CC(C)CN2CC(C)OC(C)C2)cc1` (configuration not stated) [Amorolfine], the cell number [1] is reported as 94.1, the cell number [2] is reported as 98.9 and the H1.0 immunofluorescence intensity [3] is reported as 94.6 (inactive). For the same compound, the H1.0 immunofluorescence intensity [4] was 110 (inactive).

For `COc1cc(NS(=O)(=O)c2ccc(N)cc2)nc(OC)n1` [Sulfadimethoxine], the cell number [1] was 103, the cell number [2] was 109 and the H1.0 immunofluorescence intensity [3] was 96.7 (inactive). For the same compound, the H1.0 immunofluorescence intensity [4] was 92.3 (inactive).

`CCn1nc(C(=O)O)c(=O)c2cc3c(cc21)OCO3` [Cinoxacin] was tested, and the cell number [1] was 97.6, the cell number [2] was 105 and the H1.0 immunofluorescence intensity [3] was 95.7 (inactive). The H1.0 immunofluorescence intensity [4] was 97.5 (inactive).

`COc1cc(C(=O)OCCC[NH+]2CCC[NH+](CCCOC(=O)c3cc(OC)c(OC)c(OC)c3)CC2)cc(OC)c1OC.[Cl-].[Cl-]` [Dilazep hydrochloride] was tested, and the cell number [1] was 94.8, the cell number [2] was 90.1 and the H1.0 immunofluorescence intensity [3] was 108 (inactive). For the same compound, the H1.0 immunofluorescence intensity [4] was 107 (inactive).

In the case of `O=C(NCc1ccc2c(c1)OCO2)c1c(Cl)cccc1Cl` [N-(1,3-benzodioxol-5-ylmethyl)-2,6-dichlorobenzamide], the cell number [1] is reported as 97.3, the cell number [2] is reported as 103 and the H1.0 immunofluorescence intensity [3] is reported as 97 (inactive). The H1.0 immunofluorescence intensity [4] was 105 (inactive).

With `COc1cc2ncnc(Nc3cccc(Cl)c3)c2cc1OC` [Tyrphostin AG 1478] the cell number [1] was 92.8, the cell number [2] was 94.6 and the H1.0 immunofluorescence intensity [3] was 96.2 (inactive). For the same compound, the H1.0 immunofluorescence intensity [4] was 119 (inactive).

With `CCCCCC(O)C=CC=O` (racemic) the cell number [1] was 99.2, the cell number [2] was 109 and the H1.0 immunofluorescence intensity [3] was 93.8 (inactive). The H1.0 immunofluorescence intensity [4] was 106 (inactive).

`CC1=NC(=NNc2cc(S(=O)(=O)[O-])c3cc([N+](=O)[O-])cc(S(=O)(=O)[O-])c3c2)C(COP(=O)([O-])[O-])=C(C=O)C1=O.[Na+].[Na+].[Na+].[Na+]` [PPNDS tetrasodium] was tested, and the cell number [1] was 104, the cell number [2] was 115 and the H1.0 immunofluorescence intensity [3] was 91 (inactive). For the same compound, the H1.0 immunofluorescence intensity [4] was 100 (inactive).
